Several values for one entry are separate records, joined by “and”; a condition that tells them apart may be missing. Equal entries are not always repeated. Among all 420,000 compounds or so, about 50,000 (12%) were called active. Roughly 26% stayed inconclusive and do not appear here. The full list was thinned out, with actives kept by preference. A number with no mark means an inactive call. Calls follow the shape of the dose curve; as a rule, active = well fitted inhibition curve with a large enough effect; inconclusive = small, poorly fitted or top-dose-only effect; inactive = flat fitted curve, though single readings scatter.
assay: qHTS for Inhibitors of human tyrosyl-DNA phosphodiesterase 1 (TDP1): qHTS in cells in presence of CPT; settings: chicken DT40 Tdp1-/-;hTDP1 cells + 20 nM CPT, ATP luminescence, 48 h; series mostly up to 46.2 µM; activity change, negative = growth inhibition: at the top concentration; also: nearly all actives have a fitted effect of over 55% in size
In short: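 Chicken DT40 Tdp1-/- cells stably complemented with human TDP1 were seeded at 400 cells/well in medium containing 20 nM camptothecin, exposed to pin-transferred compounds, and grown at 37 °C for at least 48 hr. Viability was read as ATP luminescence.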
% is scaled to controls: 0 for no effect and ±100 for the full control effect; potency is read from the fitted curve at half-maximal effect.

Compound | Potency | activity change, negative = growth inhibition [%]
CSc1ncnc2c1ncn2CCCNCc1ccco1 |  | -10.8
C=CCOc1ccccc1/C=N/NC(=O)Cc1ccccc1 |  | -0.93
Cn1c(SCC(=O)C(C)(C)C)nnc1-c1ccccn1 |  | -0.85
CC(C)c1ccc(S(=O)(=O)N2CCC3(CC2)OCCO3)cc1 |  | -2.81
O=C(Nc1c2c(nn1-c1ccccc1)CS(=O)(=O)C2)C1CCCC1 | inactive | 
CC1CC(C)CN(C(=O)C2CC(=O)N(c3ccc(F)cc3)C2)C1 (stereo not given) |  | -20.7
O=C(NC(=S)N1CCc2ccccc21)c1ccco1 |  | 20.5
CCOC(=O)CN(C(=O)COc1nc(-c2ccccc2)cc(C)c1C#N)c1ccc(F)cc1 |  | -24.9
COc1ccccc1C(=O)NCCC(=O)NC1=NCCS1 |  | -4.1
CC(N)(C(=O)O)c1ccc(-c2nn[nH]n2)cc1 (stereo not given) |  | -21.6
O=C(C1CCCO1)N1CCN(S(=O)(=O)c2ccc(Br)cc2)CC1 (stereo not given) |  | -5.03
O=S(=O)(ON(c1ccccc1)S(=O)(=O)c1ccccc1)c1ccccc1 |  | 3.88
COc1ccc(Cn2nnc3c(=O)[nH]c(C4CCN(C(=O)c5ccccc5Cl)CC4)nc32)cc1 |  | -23.2
CCOc1ccc(NC(=O)CCC(=O)N2CC(C)Oc3ccc(C)cc32)cc1 (stereo not given) | 25.9 µM (active) | 
CC(C)c1nc2cc(C(=O)NC(C)c3cnn(C)c3)ccc2o1 (stereo not given) |  | 4.73
CC(C)(CNC(=O)CNC(=O)C1CCCCC1)N1CCOCC1 |  | 13
COc1ccc(OCCn2ccnc2C)cc1 |  | 4.61
COc1ccccc1OCC(=O)Nc1c2c(nn1-c1ccc(F)cc1)CS(=O)(=O)C2 |  | -5.24
CCN(CC)C(=O)[C@H]1C[C@H](CC(=O)NCC23CC4CC(CC(C4)C2)C3)C(=O)N2CCc3c([nH]c4cc(CCC(=O)N(C)C)ccc34)[C@]12C | 20.6 µM (active) | 
O=C(CN1CCN(S(=O)(=O)c2ccc(Cl)s2)CC1)N1CCCCC1 |  | -25.8
COCCNc1ccnc(-c2cccc(NS(C)(=O)=O)c2)n1 |  | -0.332
COc1ccc(-c2ccc(Nc3ccc(S(=O)(=O)N4CCCC4)cc3)nn2)cc1OC | 16.4 µM (active) | 
CCCCCCCCn1c2c(c(=N)c3c1CCC3)CCCC2 | 0.92 µM (active) | 
Cn1c(=O)c2c(nc(OCc3cccnc3)n2Cc2ccccc2)n(C)c1=O | 11.6 µM (active) | 
O=c1c2ccccc2ncn1CCc1ccncc1 |  | 6.46

Compound | Potency | activity change, negative = growth inhibition [%]
CCOC(=O)C1=C(O)/C(=C/c2ccc(OCC(=O)Nc3ccc(C)cc3)cc2)N=C1C |  | -7.04
NC(=O)c1ncn([C@@H]2O[C@H](CN=C3NS(=O)(=O)c4ccccc43)[C@@H](O)[C@H]2O)n1 |  | -10.6
COc1ccccc1N1CCN(c2ncnc3onc(-c4cccc(Cl)c4)c23)CC1 |  | 7.45
Cc1onc(-c2ccccc2Cl)c1C(=O)NCCn1ccc2ccccc21 |  | -18.3
CCCn1c(=NC(C)=O)c(C(=O)OCC)cc2c(=O)n3ccccc3nc21 |  | -16.3
O=C(NCc1cccc(CNC(=O)Nc2cccc(O)c2)c1)Nc1cccc(O)c1 |  | -20.5
Fc1ccc(-c2csc(-c3ccc(C4SCCS4)cc3)n2)cc1F |  | -15.4
Cc1cnc(NC(=O)CSc2nnc(C)s2)s1 |  | -12.2
FC(F)(F)C1CCCN(c2nsc3ccccc23)C1 (stereo not given) | 2.31 µM (active) | 
Cc1ccc(C(=O)Nc2ccc3[nH]c(=O)c(=O)[nH]c3c2)cc1 |  | 26.4
O=C(Nc1ccc(Br)cn1)c1ccc([N+](=O)[O-])cc1Cl |  | -29.8
O=C(COc1ccccc1F)OCc1cc(=O)n2nc(C3CCCCC3)sc2n1 |  | -2.79
COC(=O)[C@]1(C)N[C@H](CN(C)C(=O)c2ccc(C(C)(C)C)cc2)[C@@H]2C(=O)N(C)C(=O)[C@@H]21 |  | -7.64
CC(C)c1ccc(NC(=O)C2CCN(c3nc(-c4ccc(C(C)C)cc4)no3)CC2)cc1 | 13 µM (active) | 
Cc1nn(C)cc1N1C(=O)c2cccc3c(N)ccc(c23)C1=O |  | 2.78
O=C(COC(=O)c1ccc([N+](=O)[O-])o1)NC12CC3CC(CC(C3)C1)C2 |  | -6.43
COc1ccc(-c2cnc(SCCNC(=O)c3ccc4c(c3)OCO4)[nH]2)cc1 |  | -10.2
CC(=O)NCc1ccc(-c2csc(NC(=O)CCCc3nc4ccccc4c(=O)[nH]3)n2)cc1 |  | -23.3
COc1cc(C(=O)Nc2ncccc2C)ccc1OCC(=O)N1CCOCC1 |  | -0.766
CCOc1ccc2nc(N3CCCC(C(=O)Nc4cc(C)ccc4C)C3)sc2c1 (stereo not given) | 23.1 µM (active) | 
COc1ccc(C(=O)c2oc3ccccc3c2NC(=O)COc2cccc(C)c2)cc1 |  | -10.2
CCOC(=O)c1cc2c(=O)n3ccccc3nc2n(CC(C)C)c1=NC(=O)c1c(-c2c(F)cccc2Cl)noc1C | 16.4 µM (active) and 8.2 µM (active) | 
Cc1cc(=O)c2ccc(NC(=O)c3ccccc3)cc2[nH]1 |  | 4.26
C=CCOc1cccc(C2C(C(=O)c3ccc(C)o3)=C(O)C(=O)N2CCN2CCOCC2)c1 (stereo not given) |  | -22.3
C/C(=N\Nc1nc(N2CCOCC2)nc(N2CCOCC2)n1)c1ccc([N+](=O)[O-])cc1 |  | 9.59
